Laboratory results: the emibetuzumab library of Makowski et al. (2022)
The list shows a part of the results. No count for the full screen is at hand.

B1: VH:VL chains; a variant is named by its letters at X, in order (parent)
chain 1: QVQLVQSGAEVKKPGASVKVSCKASGYTFTDYXMHWVRQAPGQGLEWMGXVNPNXXXTTYNQKFEGRVTMTTDTSTSTAYMELRSLRSDDTAVYYCARXNXLDXWGQGTTVTVSS
chain 2: DIQMTQSPSSLSASVGDRVTITCSVSSSVSSIYLHWYQQKPGKAPKLLIYSTSNLASGVPSRFSGSGSGTDFTLTISSLQPEDFATYYCQVYSGYPLTFGGGTKVEIK

Variants of: B1
Assay: yeast display scFab, FACS + sequencing
Conditions: with MET
How it was run: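 For FACS, yeast displaying a heavy-chain CDR mutant scFab library were labelled with 1 nM HGFR-Fc and anti-Myc (PBSB, 1% milk, 3 h, room temperature), and the top 50% antigen-positive cells were gated. Input and round-3 sorted populations were deep sequenced in two replicates. The binding call was positive for sequences occurring in both antigen-positive samples and negative for sequences occurring only in input.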

Variant | antigen binding call
DKEGGDGA | no binding
DREGDAVA | no binding
DREEGAGA | no binding
YRRRSAVA | binds
YRRRSAGA | binds
VTGGDDGA | no binding
VEGADAVA chain 1 G106S | no binding
AGGGNSGV | no binding
SKGRSSWS | no binding
VKGRASWS | no binding
VKGKSSWS | no binding
VKGRGSWS | binds
YKGRGSWS | binds
YKGGSAGY | binds
YKGEDDVY | no binding
YEGGGDVY | no binding
YKGTDAWY | no binding
VKGGAAVY | no binding
YKGGSDVY | binds
VKGTDAWY | no binding
YKGGSAWY | binds
DEKEGDAA | no binding
YEGGADVD | no binding
YRGGAAWD | binds

Variant | antigen binding call
YRGGAAWY | binds
YAGGAYLY | no binding
YRRRGFGD | no binding
YRRRGSLD | binds
YTGTSDLD | no binding
YRRRGSVD | binds
YRARGDLD | binds
YRRRGFVD | binds
DGARNSGV | no binding
FAGRAAWA | no binding
SETTDDVA | no binding
AGGGNDVY | no binding
YRRRGDVD | binds
YARADSLD | no binding
YRRRGYVD | no binding
YRRRSSVD | binds
YRRRGAVD | binds
YARRGSLD | binds
YTERGDVD | no binding
DARRGSGD | no binding
SEGTGDWV | no binding
VEEEGDSA | no binding
VETEGDVA | no binding
YRRRGDLD | binds

Variant | antigen binding call
YRREGSLD | binds
YRRRGSWD | binds
AEARSDGA | no binding
AEGRGAVY | no binding
SRGRGAWY | binds
SEGRGDVY | no binding
SEGRGAWY | binds
VETGNDGV | no binding
ATRGADAV | no binding
YRGRGVVD | binds
YREGDFVD | no binding
YAGTGVVD | no binding
YRGGGVVD | binds
YRGRGFVD | binds
YRGRDFVD | no binding
YAGRGVVD | no binding
VTGGDSWF | no binding
AGTRSFGY | no binding
FRAGGSVD | binds
FRAGGAVD | binds
FRATSAVD | no binding
FTEEGAVD | no binding
VKKTGSGA | no binding
VKEGGDVA | no binding

Variant | antigen binding call
VKAGDSGA | no binding
VTTKSSVA | no binding
YKARGSGS | binds
SKTKSSAS | no binding
DKAGGDGS | no binding
YKAGGSAS | binds
VKARGSVA | binds
VKARGSGA | binds
VAGGDDGF | no binding
SKTKSDGV | no binding
YKARGAWA | binds
VKEGGSSA | no binding
YTERAAWA | no binding
YKARGAGA | binds
VKARGSLA | binds
YKARGSGA | binds
YMAEGSGA | no binding
VKERGAVA | no binding
YEARNAGA | no binding
SAAGSVWY | no binding
VKEGGDGA | no binding
DEAGDAVV | no binding
SAGRGFGF | no binding
SRGRGAWF | binds

Variant | antigen binding call
SRGRGAGF | binds
YKAGDSSD | binds
AKTGDSSD | no binding
YARADSSD | no binding
AKAADSSD | no binding
YKRGSSSD | binds
YKAGGYSD | no binding
YKRKSASD | binds
AKGKASSD | no binding
VKRGSSSD | binds
VAEKGDVF | no binding
VTGEDDWV | no binding
DREGDDAV | no binding
SEARSDSF | no binding
YKRRDASD | no binding
YKRGSASD | binds
AKAGGASD | no binding
DTTGSDAV | no binding
VAGTDDWV | no binding
YRRGGFVV | binds
YRATDFVV | no binding
YRRRGFVV | binds
YRRRGFAV | binds
YRAGGFVV | binds

Variant | antigen binding call
YTATGFAV | no binding
ATAGSASD | no binding
DRGGDDWV | no binding
STGTSDLY | no binding
AATTDSGD | no binding
SAREGDAV | no binding
YRRGASSS | binds
YTRGASSS | binds
YTRGADLA | no binding
YTRGADGS | no binding
AETKGSLA | no binding
SAAGGAAV chain 1 L45S | no binding
DAEEDAGY | no binding
FGRGTSGD | no binding
FGRRTYGD | binds
FKTKSAGD | no binding
FKRGDAGD | binds
FTGEAAGD | no binding
FAARSYGD | no binding
FRRGDAGD | binds
VKKEDAGD | no binding
FRRGDALD | binds
